Drawing on PubChem BioAssay (NCI), this text covers growth inhibition for nine compounds.

Compounds without any hit were thinned out: in the full panel of roughly 79,000, 15% have a hit. Values without a mark were called inactive. Activity calls are given as the source filed them. No stated cut-off is given here; in the data, active means growth inhibition above about 70%; inactive means the rest.

Test [1] can be described thus: NCI Yeast Anticancer Drug Screen. Data for the rad50 strain (AID 155).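 Further: 0% = growth of vehicle-only cultures of the same strain.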 As to conditions: S. cerevisiae rad50 strain growth inhibition, hits give high values. Put shortly:
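Vehicle-treated cultures provide the reference for the growth inhibition reported for compound-exposed, repair-deficient yeast.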

The nature of test [2]: NCI Yeast Anticancer Drug Screen. Data for the mec2-1 strain (AID 157). Conditions: S. cerevisiae mec2-1 strain, hits give high values. Put shortly:
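Readout is yeast growth inhibition, normalised to vehicle-treated controls, in the mec2-1 strain exposed to compound.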

Test [3] can be described thus: NCI Yeast Anticancer Drug Screen. Data for the sgs1 mgt1 strain (AID 161).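 Further: 0% = growth of cultures given vehicle only.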 As to conditions: S. cerevisiae sgs1 mgt1 strain, hits give high values. In a few lines: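 This yeast growth screen uses a strain with defined DNA-repair lesions; compound-treated growth is compared with vehicle-treated growth.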
Test [4] in a line: NCI Yeast Anticancer Drug Screen. Data for the cln2 rad14 strain (AID 165).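 Further: 0% = growth equal to vehicle treated cultures.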 As to conditions: S. cerevisiae cln2 rad14 strain, hits give high values. Put shortly: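 Relative to vehicle controls, growth inhibition of compound-treated cln2 rad14 yeast was recorded.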
The nature of test [5]: NCI Yeast Anticancer Drug Screen. Data for the bub3 strain (AID 167). Conditions: S. cerevisiae bub3 mutant strain, hits give high values. In a few lines:
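Mutant yeast screening strain plus compound; vehicle-treated cultures serve as the 0% inhibition reference.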

A short description of test [6]: NCI Yeast Anticancer Drug Screen. Data for the mlh1 rad18 strain (AID 175). As to conditions: S. cerevisiae mlh1 rad18 strain growth inhibition, hits give high values. Put shortly: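 Test agents were incubated with a yeast strain of defined genotype (DNA damage repair defect). Inhibition of growth was derived by comparison with vehicle-exposed cultures.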
Where [7] appears, read: at 5.0 µM (retest, dose inferred, filed as 0.5).
[8] abbreviates: at 50.0 µM (retest, dose inferred, filed as 5.0).

Consider `C#CCNC1=CC(=O)CCC1`, for which the growth inhibition was -14% in test [1] (setting [7]); 16% in test [1] (setting [8]); -12.1% in test [1] (at 50.0 µM); 0% in test [2] (setting [7]); -1% in test [2] (setting [8]); 9.55% in test [2] (at 50.0 µM). Also, the growth inhibition in test [3] (setting [7]) was -3%; in test [3] (setting [8]), -10%; in test [3] (at 50.0 µM) it was -4.55%; in test [4] (setting [7]), 17%; in test [4] (setting [8]) it was 6%; in test [4] (at 50.0 µM) it was 58.5%. Besides, the growth inhibition was 14% in test [5] (setting [7]); -13% in test [5] (setting [8]); 35.5% in test [5] (at 50.0 µM); -4% in test [6] (setting [7]); 1% in test [6] (setting [8]); 17.6% in test [6] (at 50.0 µM).
In the case of `CCCCCC(CN(C)C)C(=O)/C=C/c1ccc(Cl)cc1` (configuration not stated), the growth inhibition in test [1] (setting [7]) was 21%; in test [1] (setting [8]) it was 99% (active); in test [1] (at 50.0 µM) it was 99.2% (active); in test [2] (setting [7]), -1%; in test [2] (setting [8]), 100% (active); in test [2] (at 50.0 µM) it was 99.3% (active). Also, the growth inhibition in test [3] (setting [7]) was 6%; in test [3] (setting [8]), 99% (active); in test [3] (at 50.0 µM), 99.3% (active); in test [4] (setting [7]), -1%; in test [4] (setting [8]) it was 99% (active); in test [4] (at 50.0 µM), 99.2% (active). For the same compound, the growth inhibition in test [5] (setting [7]) is 5%; in test [5] (setting [8]) it was 98% (active); in test [5] (at 50.0 µM) it was 99.3% (active); in test [6] (setting [7]), 33%; in test [6] (setting [8]), 99% (active); in test [6] (at 50.0 µM), 99.2% (active).
Regarding `O=[N+]([O-])CC(O)c1ccccc1Cl` (configuration not stated), the growth inhibition in test [1] (setting [7]) is 90% (active); in test [1] (setting [8]) it was 98% (active); in test [1] (at 50.0 µM), 99.3% (active); in test [2] (setting [7]), 5%; in test [2] (setting [8]) it was 99% (active); in test [2] (at 50.0 µM), 99.7% (active). The growth inhibition in test [3] (setting [7]) is -15%; in test [3] (setting [8]), 99% (active); in test [3] (at 50.0 µM), 99.5% (active); in test [4] (setting [7]), -4%; in test [4] (setting [8]), 98% (active); in test [4] (at 50.0 µM) it was 98.7% (active). Besides, the growth inhibition in test [5] (setting [7]) was 16%; in test [5] (setting [8]), 98% (active); in test [5] (at 50.0 µM) it was 99.4% (active); in test [6] (setting [7]) it was 30%; in test [6] (setting [8]) it was 99% (active); in test [6] (at 50.0 µM) it was 99.2% (active).
On to `NC(=S)NNCCC(=O)Nc1ccccc1C(F)(F)F`, for which the growth inhibition in test [1] (setting [7]) was 2%; in test [1] (setting [8]), 3%; in test [1] (at 50.0 µM), -9.75%; in test [2] (setting [7]) it was -2%; in test [2] (setting [8]), 2%; in test [2] (at 50.0 µM), 12.2%. In addition, the growth inhibition in test [3] (setting [7]) was 3%; in test [3] (setting [8]) it was 4%; in test [3] (at 50.0 µM), -1.9%; in test [4] (setting [7]), -3%; in test [4] (setting [8]) it was 7%; in test [4] (at 50.0 µM), 6.15%. Also, the growth inhibition in test [5] (setting [7]) was 0%; in test [5] (setting [8]) it was 1%; in test [5] (at 50.0 µM), 65.8%; in test [6] (setting [7]) it was -2%; in test [6] (setting [8]) it was 7%; in test [6] (at 50.0 µM), 2.75%.
`S=c1sc2c(s1)SCCOCCOCCOCCS2`: the growth inhibition is -4% in test [1] (setting [7]); 3% in test [1] (setting [8]); 29.3% in test [1] (at 50.0 µM); 5% in test [2] (setting [7]); 7% in test [2] (setting [8]); 0.95% in test [2] (at 50.0 µM). Besides, the growth inhibition was -12% in test [3] (setting [7]); 5% in test [3] (setting [8]); 30.6% in test [3] (at 50.0 µM); 12% in test [4] (setting [7]); 8% in test [4] (setting [8]); 31.1% in test [4] (at 50.0 µM). In addition, the growth inhibition was 4% in test [5] (setting [7]); 36% in test [5] (setting [8]); 22.2% in test [5] (at 50.0 µM); -15% in test [6] (setting [7]); -13% in test [6] (setting [8]); 23.4% in test [6] (at 50.0 µM).
With `CC(C(=O)N1C(=O)N(C(=O)C(C)C(O)c2ccccc2)C(c2ccccc2)C1c1ccccc1)C(O)c1ccccc1` (configuration not stated), the growth inhibition in test [1] (setting [7]) was 3%; in test [1] (setting [8]) it was 91% (active); in test [1] (at 50.0 µM), 89.2% (active); in test [2] (setting [7]), -10%; in test [2] (setting [8]), 92% (active); in test [2] (at 50.0 µM), 91.5% (active). The growth inhibition in test [3] (setting [7]) was -9%; in test [3] (setting [8]) it was 91% (active); in test [3] (at 50.0 µM) it was 91.9% (active); in test [4] (setting [7]) it was 29%; in test [4] (setting [8]) it was 89% (active); in test [4] (at 50.0 µM) it was 90.1% (active). In addition, the growth inhibition was -18% in test [5] (setting [7]); 96% (active) in test [5] (setting [8]); 88.2% (active) in test [5] (at 50.0 µM); 23% in test [6] (setting [7]); 91% (active) in test [6] (setting [8]); 91.3% (active) in test [6] (at 50.0 µM).
Regarding `Nc1cc(Cl)ccc1SSc1ccc(Cl)cc1N`, the growth inhibition was 11% in test [1] (setting [7]); 58% in test [1] (setting [8]); 49% in test [1] (at 50.0 µM); 67% in test [2] (setting [7]); 90% (active) in test [2] (setting [8]); 32.5% in test [2] (at 50.0 µM). Besides, the growth inhibition in test [3] (setting [7]) was 46%; in test [3] (setting [8]), 65%; in test [3] (at 50.0 µM) it was 48.6%; in test [4] (setting [7]), 22%; in test [4] (setting [8]), 39%; in test [4] (at 50.0 µM), -74.8%. The growth inhibition in test [5] (setting [7]) is 58%; in test [5] (setting [8]), 98% (active); in test [5] (at 50.0 µM) it was 50.6%; in test [6] (setting [7]), 35%; in test [6] (setting [8]), 51%; in test [6] (at 50.0 µM) it was 73.3% (active).
For `COc1cccc(NC(=S)NC2CC(C)CC(C)(C)C2)c1` (configuration not stated), the growth inhibition in test [1] (setting [7]) is 24%; in test [1] (setting [8]) it was 94% (active); in test [1] (at 50.0 µM) it was 86.5% (active); in test [2] (setting [7]), -11%; in test [2] (setting [8]) it was 85% (active); in test [2] (at 50.0 µM), 89.3% (active). Moreover, the growth inhibition is -1% in test [3] (setting [7]); 94% (active) in test [3] (setting [8]); 89.8% (active) in test [3] (at 50.0 µM); 30% in test [4] (setting [7]); 90% (active) in test [4] (setting [8]); 86.2% (active) in test [4] (at 50.0 µM). In addition, the growth inhibition was 8% in test [5] (setting [7]); 93% (active) in test [5] (setting [8]); 89.2% (active) in test [5] (at 50.0 µM); -7% in test [6] (setting [7]); 93% (active) in test [6] (setting [8]); 84.8% (active) in test [6] (at 50.0 µM).
For the compound `CCCCCCCCCCn1cc[nH]c1=S`, the growth inhibition in test [1] (setting [7]) was 47%; in test [1] (setting [8]) it was 99% (active); in test [1] (at 50.0 µM), 99% (active); in test [2] (setting [7]) it was 47%; in test [2] (setting [8]), 99% (active); in test [2] (at 50.0 µM), 99.2% (active). Further, the growth inhibition in test [3] (setting [7]) is 72% (active); in test [3] (setting [8]), 99% (active); in test [3] (at 50.0 µM) it was 99.3% (active); in test [4] (setting [7]), 18%; in test [4] (setting [8]), 99% (active); in test [4] (at 50.0 µM), 98.8% (active). In addition, the growth inhibition in test [5] (setting [7]) was 72% (active); in test [5] (setting [8]), 99% (active); in test [5] (at 50.0 µM), 99.2% (active); in test [6] (setting [7]) it was 59%; in test [6] (setting [8]), 98% (active); in test [6] (at 50.0 µM), 99.3% (active).
